# High-throughput results: PubChem, National Center for Advancing Translational Sciences (NCATS)
# This is a sample that favours compounds with a hit; in the whole collection about 5.4% have one here.
# PNC assembly inh = High Content Assay for Compounds that inhibit the Assembly of the Perinucleolar Compartment | PC3M PTB-GFP, PNC prevalence imaging, 16 h; stronger effect = lower value | activity change (PNC), negative = inhibition, % at 10 µM | hit rate 3.1% among 140,000 | AID 2417, 2010;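 active means readout at or below -70, meaning at least 70% loss of cells showing the perinucleolar compartment, a nuclear body marking cancer cells; inconclusive means readout between -30 and a set limit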
#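 Compounds are pinned in duplicate onto adhered PC3M cells stably expressing GFP-tagged PTB and incubated 16 h at 37 C. Cells are then fixed, nuclei stained with Hoechst, and PNC-positive cells counted.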
# IMPase Li inh = qHTS Assay for Identifying the Cell-Membrane Permeable IMPase Inhibitors: Potentiation with Lithium. CHO-M1 cells, IP1 TR-FRET (IP-One), carbachol + lithium. Potency, µM (titrated, usually from 59.4 µM), actives largely listed as inhibitors. hit rate 0.35% among 210,000. AID 1457, 2008;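 further: IP1 builds up when IMPase is blocked and the TR-FRET signal falls; nearly all actives have a fitted effect of over 50% in size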
#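 CHO cells stably expressing M1 receptor (2000/well, cultured 16–30 h) treated 30 min at 37C with compound plus low lithium. Cytosolic IP1 by TR-FRET (665/620 ratio and 620 channel) after 10 min lysis; AC50 by Hill fit.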
# ALOX12 inhib = qHTS Assay for Inhibitors of 12-hLO (12-human lipoxygenase); Polyunsaturated fatty acid lipoxygenase ALOX12 (Homo sapiens), P18054; AID 1452, 2008; Potency, µM (top dose mostly 57.1 µM), usual class: inhibitors; hit rate 0.12% among 150,000; purified 12-hLO, xylenol orange hydroperoxide absorbance; further: nearly all actives have a fitted effect of over 55% in size
#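 Lipoxygenase turnover measured by absorbance at 573 and 405 nm after Fe-XO development. Human 12hLO 150 nM, arachidonate 40 uM, pH 7.0 Hepes buffer with detergent; 15 min compound preincubation, 30 min reaction.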
# HPGD block = qHTS Assay for Inhibitors of HPGD (15-Hydroxyprostaglandin Dehydrogenase) | 15-hydroxyprostaglandin dehydrogenase [NAD(+)] (Homo sapiens), P15428 | purified HPGD, NADH fluorescence kinetic, PGE2 substrate | hit rate 4.3% among 150,000 | AID 894, 2007 | Potency, µM, most hits filed as inhibitors; active means well fitted inhibition curve with a large enough effect, not every such curve was filed as active; inconclusive means small, poorly fitted or top-dose-only effect, or another doubt; inactive means no such curve, though single readings can be large or run the other way
#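 20 nM HPGD preincubated 15 min at room temperature with compound in 50 mM Tris-HCl pH 8, 0.01% Tween 20. Started with 1 mM NAD+ and 30 uM prostaglandin E2; NADH fluorescence (360/450 nm) read 5 times over 30-s intervals, last minus first.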
# 15-hLO-2 inh = qHTS Assay for Inhibitors of 15-hLO-2 (15-human lipoxygenase 2) | Polyunsaturated fatty acid lipoxygenase ALOX15B (Homo sapiens), O15296 | purified 15hLO-2, xylenol orange hydroperoxide absorbance | Potency, µM (titrated, usually from 57.1 µM), usual class: inhibitors | hit rate 0.56% among 110,000 | AID 881, 2007; further: nearly all actives have a fitted effect of over 60% in size
# Target sequence (O15296 whole entry, looked up): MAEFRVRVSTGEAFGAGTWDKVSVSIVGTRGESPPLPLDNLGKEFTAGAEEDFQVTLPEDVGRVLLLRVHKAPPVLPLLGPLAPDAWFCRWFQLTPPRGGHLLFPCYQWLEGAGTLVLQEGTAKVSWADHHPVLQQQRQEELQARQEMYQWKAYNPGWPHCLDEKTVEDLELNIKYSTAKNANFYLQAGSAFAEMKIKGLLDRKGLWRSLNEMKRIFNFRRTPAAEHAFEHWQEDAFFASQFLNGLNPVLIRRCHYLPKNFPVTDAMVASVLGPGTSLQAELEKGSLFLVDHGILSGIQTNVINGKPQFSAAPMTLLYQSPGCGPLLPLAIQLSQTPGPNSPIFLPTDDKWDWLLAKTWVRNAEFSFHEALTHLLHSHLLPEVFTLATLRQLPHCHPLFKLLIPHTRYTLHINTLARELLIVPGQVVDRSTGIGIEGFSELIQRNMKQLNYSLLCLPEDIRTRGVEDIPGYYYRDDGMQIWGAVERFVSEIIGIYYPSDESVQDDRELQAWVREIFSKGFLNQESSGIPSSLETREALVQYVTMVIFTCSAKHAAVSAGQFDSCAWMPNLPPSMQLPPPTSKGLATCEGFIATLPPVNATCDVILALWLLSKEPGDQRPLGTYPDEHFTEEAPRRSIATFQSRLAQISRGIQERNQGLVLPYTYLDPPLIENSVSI
#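 Purified human 15hLO-2 (50 nM final) preincubated with compounds 15 min at room temperature in 25 mM Hepes pH 7.5, 0.01% Triton X-100, then 45 uM arachidonic acid added for 90 min; hydroperoxide detected via ferrous/xylenol orange, 573/405 nm absorbance ratio.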
# IMPase inh = qHTS Assay for Identifying the Cell-Membrane Permeable IMPase Inhibitors; 120,000 tested, under 10 active; CHO-M1 cells, IP1 accumulation, HTRF TR-FRET ratio; Inositol monophosphatase 1 (Rattus norvegicus), P97697; inhibition (IP1 accumulation), % at 46.1 µM; active means well fitted curve in the direction sought with a large enough effect in the signal ratio, not every such curve was filed as active; inconclusive means small, poorly fitted or top-dose-only effect, or a change in a side signal; inactive means no such curve, though single readings can be large or run the other way; the % refers to the signal ratio;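 further: cells stimulated with carbachol in lithium chloride buffer; higher means more IMPase inhibition seen as more IP1 and lower FRET ratio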
#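 CHO-M1 cells (CHO stably expressing M1 receptor), compound up to 46 uM final, stimulated with carbachol (50 uM as added) in buffer with 50mM LiCl, pH 7.4, 30 min at 37C. Cytosolic IP1 read by TR-FRET; AC50 from Hill fits.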
# A number is an active result; i = inactive; ? = inconclusive; nt = not tested or not shown; [ ] = dose if it differs, or a comment. Unless noted, the call rests on the fitted dose curve; in most records, active means well fitted curve in the direction sought with a large enough effect; inconclusive means small, poorly fitted or top-dose-only effect, or another doubt; inactive means no such curve, though single readings can be large; an effect the other way counts as inactive or inconclusive.
SMILES,PNC assembly inh,IMPase Li inh,ALOX12 inhib,HPGD block,15-hLO-2 inh,IMPase inh
CCCc1cc(N2CCCC(C(=O)Nc3ccc(OC)cc3OC)C2)n2ncnc2n1 (stereo not given),i,i,i,28µM,i,i
COc1cc(/C=C/C(=O)c2ccc(NS(=O)(=O)c3ccc(C)cc3)cc2)ccc1OC(F)F,i,i,i,16µM,nt,nt
Oc1ccc(-c2cn3c(n2)SCC3)cc1O,i,i,i,2.2µM,?,?
CC(C)CC1C(C#N)=C(N)Oc2n[nH]c(-c3ccccc3)c21 (stereo not given),-100,i,i,i,nt,i
O=S(=O)(Nc1nc2ccc(S(=O)(=O)N3CCCCC3)cc2s1)c1ccccc1,i,i,i,8.91µM,i,i
O=C1c2ccccc2C(=O)N1CCCCSc1nnnn1-c1ccccc1,i,i,i,7.94µM,i,i
COC(=O)c1c(-c2ccc(F)cc2)noc1N,-89,i,i,i,i,i
Cc1cccc(C)c1N=C1SC(CC(=O)Nc2c(C)cccc2C)C(=O)N1CCc1ccccn1 (stereo not given),-112.2,i,i,i,nt,nt
O=C(O)c1ccc(/C=N/NC(=O)c2cc(-c3cccs3)nc3ccccc23)cc1,-106.7,i,i,?,nt,nt
O=C1OC(=O)c2cc([N+](=O)[O-])ccc21,nt,i,i,i,i,nt
CCC1=Nc2cc(C(=O)NC3CCCC3)ccc2Sc2ccc(Br)cc21,nt,nt,nt,nt,nt,i
O=C(Nc1ccccc1)N1CCCc2ccccc21,-100,i,i,i,nt,i
CCN(CC)c1ccc2cc(-c3nc4ccccc4n3C)c(=O)oc2c1,?,i,i,i,i,i
Cc1cc2c(c(=O)o1)C(C1C=CCCC1)C(C#N)=C(N)O2 (stereo not given),i,i,i,28.2µM,i,i
Cc1onc(-c2c(F)cccc2Cl)c1C(=O)OCN1C(=O)c2ccccc2C1=O,i,i,i,1.41µM,i,i
Cc1cc(O)c2c(c1O)C(=O)c1c(O)cc(C)c(O)c1C2=O,nt,i,i,i,i,nt
CCN1CCN(CCCNC(=O)c2cn(CCOC)c(=O)c3c2c2ccccc2n3C)CC1,-100.8,i,i,?,i,i
N#CC1(O)CCCCC1,nt,i,i,i,i,nt
CCOC(=O)C1CCCN(C(=O)c2cccs2)C1 (stereo not given),i,i,i,i,i,i
Cc1nc(=S)c2ccccc2[nH]1,i,i,i,i,i,i
CCCCCC(=O)/C=C/C=C\CCCCCCCC(=O)O,nt,i,i,i,nt,nt
CCOc1cc(/C=C2\N=C(SC)SC2=O)cc([N+](=O)[O-])c1OC(C)=O,i,i,i,16µM,i,i
CCOC(=O)CSc1nc(N)c2c3c(sc2n1)CCCC3,i,i,i,i,i,i
COc1cccc(N(CC(=O)N2CCC(C)CC2)S(=O)(=O)c2ccc(C)cc2)c1,nt,nt,nt,nt,nt,i
CC(C)(C)C(=O)NC(=S)NNC(=O)c1sc2ccccc2c1Cl,-112,i,i,i,nt,i
SMILES,PNC assembly inh,IMPase Li inh,ALOX12 inhib,HPGD block,15-hLO-2 inh,IMPase inh
O=C(CSc1n[nH]c(-c2ccco2)n1)N1c2ccccc2Sc2ccccc21,?,i,i,13µM,?,i
COc1ccc(/C=C(\C#N)C(N)=O)c(OC)c1,nt,i,i[11.4 µM],i,i[11.4 µM],nt
CN(C)C(=O)c1ccc(-c2nc(Nc3ccccc3)c3ccccc3n2)cc1,nt,i,nt,nt,i,nt
COc1cc(Nc2ccc(C(=O)O)cc2[N+](=O)[O-])cc(OC)c1,i,i,i,20µM,nt,nt
Cc1ccc(-c2ccc(C(=O)O)c(C)n2)cc1,i,i,i,i,nt,nt
CN(C)CCCNC(=O)c1ccc(-c2ccccc2)cc1,i,i,i,i,i,i
Oc1ccc(Br)cc1-c1ccn[nH]1,i,i,i,i,nt,nt
CCN(C(=O)CSc1nc2nc(C)cc(C)n2n1)c1ccccc1,i,i,i,14µM,i,i
C=CCOC(=O)N[C@H](/C(C(=O)OC)=C(\C)NCc1ccccc1)c1ccc(C)cc1,nt,i,nt,i,nt,nt
